hcDAF-12 act = activates DAF-12 receptor from parasite H. contortus. HEK293 hcDAF-12 lit1-tk-luc reporter, luminescence; 0% DMSO, 100% Δ7-dafachronic acid. activation, % at 6.8 µM. actives 1.4% (n = 370,000);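 active = activation above the mean of all tested compounds plus 3 SD, cut at about 5.5% in these data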;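 also: 100% = response to 3 µM Δ7-dafachronic acid high control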
ssDAF-12 act = activates DAF-12 receptor from parasite S. stercoralis; actives 1% (n = 370,000); HEK293 ssDAF-12/GRIP1 lit1-tk-luc reporter, luminescence; % of 3 µM dafachronic acid response; activation, % at 6.8 µM;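 active = activation above the mean over all tested compounds plus 3 SD, cut at about 0.9% in these data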;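 also: 0% = DMSO-only wells and 100% = 3 µM delta7-dafachronic acid wells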
DAX1 inh-1 = DAX1 (NR0B1) inhibition, primary screen. inhibition, % at 6.8 µM. HEK293T StAR-luciferase reporter, SF-1/DAX-1 repression relief. actives 1.1% (n = 370,000);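 active = inhibition above the mean over all tested compounds plus 3 SD, cut at about 3.6% in these data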;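 also: 0% = DAX-1 cells with DMSO and 100% = cells lacking DAX-1 with DMSO; higher inhibition means more luminescence from relief of DAX-1 repression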
Wee1 stabilizer = human Wee1 degradation inhibition, primary screen; P30291; HeLa Luc-Wee1K328M stability, luciferase luminescence; 100% = proteasome inhibitor MG132 effect; reporter increase, % at 5 µM; actives 1.2% (n = 220,000);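 active = activation above the mean of all tested compounds plus 3 SD, set per screening run, cut at about 8.8% in these data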;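 also: cells exposed to compound for 20 h before luminescence read; 0% = DMSO alone and 100% = MG132 at 30 µM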
hgDAF-12 ag = agonists of H. glycines DAF-12 nuclear receptor | HEK293 GAL4-hgDAF12 UAS-luciferase reporter, agonist luminescence; normalized to butyrate control | activation, % at 6.8 µM | actives 1.8% (n = 370,000);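 active = activation above a cutoff set at the mean of all screened compounds plus 3 SD, cut at about 10% in these data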;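 also: 0% = DMSO wells and 100% = sodium butyrate wells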
DAX1 inh-2 = NR0B1 (DAX1) inhibition | P51843 | HEK293 Gal4-DAX1 luciferase reporter, luminescence | inhibition, % at 6.75 µM | actives 0.99% (n = 340,000) | AID 504766;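 active = inhibition above the mean over all tested compounds plus 3 SD, cut at about 4.2% in these data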;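 also: 0% = DAX1-transfected cells with DMSO and 100% = empty-vector control cells with DMSO; inhibition shows as a rise in luminescence from relieved DAX1 repression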
Target sequence (P51843 207-470 limits assumed): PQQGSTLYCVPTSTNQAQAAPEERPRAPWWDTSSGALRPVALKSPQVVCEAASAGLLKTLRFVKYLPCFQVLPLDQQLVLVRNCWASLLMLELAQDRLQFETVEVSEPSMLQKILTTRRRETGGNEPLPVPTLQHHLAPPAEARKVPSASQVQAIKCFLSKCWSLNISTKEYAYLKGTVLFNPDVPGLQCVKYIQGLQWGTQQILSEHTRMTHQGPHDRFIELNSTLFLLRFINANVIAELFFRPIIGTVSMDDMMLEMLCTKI
The depositor's hits bear a star. Compounds with a hit are over-represented: about 4.6% of the library has one in this group of screens.

`COc1ccc(Cc2c(-c3ccccc3)nc3ccc(Cl)cn23)c(C)c1` gave hcDAF-12 act 2, ssDAF-12 act 0, DAX1 inh-1 2 and hgDAF-12 ag 5.
Screening CC(C)(C)c1ccc(-c2nc3cc(N)ccc3o2)cc1 returned hcDAF-12 act 4, ssDAF-12 act -1, DAX1 inh-1 1, hgDAF-12 ag 8 and DAX1 inh-2 0.
Screening C[N+](=O)C1C(=O)Nc2ccccc21 (centres undefined) returned hcDAF-12 act -2, ssDAF-12 act 0, DAX1 inh-1 1 and hgDAF-12 ag 1.
`CCOC(=O)C1=CCC(c2ccc(N(CC)CC)cc2)N(S(=O)(=O)c2ccc(C)cc2)C1c1ccc([N+](=O)[O-])cc1` (centres undefined) gave hcDAF-12 act -1, ssDAF-12 act -1, DAX1 inh-1 0 and hgDAF-12 ag -2.
COc1ccccc1NC(=O)N(C)C[C@@H]1OCc2cn(nn2)CCCC(=O)N([C@@H](C)CO)C[C@H]1C was read as hcDAF-12 act 2, ssDAF-12 act 0.9*, DAX1 inh-1 1, hgDAF-12 ag -1 and DAX1 inh-2 0.
Screening COc1ccc([C@H]2C[C@@H](O)[C@H](n3cc(COC(=O)c4ccccc4)nn3)CN2CC2CCCCC2)cc1 returned hcDAF-12 act -1, ssDAF-12 act -1, DAX1 inh-1 1, hgDAF-12 ag 1 and DAX1 inh-2 2.
Screening COC(=O)C1=C(C)N(C)C(=NCc2ccc(C(F)(F)F)cc2)NC1c1ccc(C(F)(F)F)cc1 (centres undefined) returned hcDAF-12 act -1, ssDAF-12 act -1, DAX1 inh-1 2 and hgDAF-12 ag -2.
`C[C@H](NC(=O)OC(C)(C)C)C(=O)N/N=C/C1=Cc2ccccc2OC1` gave hcDAF-12 act -1, ssDAF-12 act -1, DAX1 inh-1 0, Wee1 stabilizer 9.7*, hgDAF-12 ag 1 and DAX1 inh-2 0.
CC(=O)c1ccc(N2CCN(C(=O)/C=C/c3ccc(S(=O)(=O)N4CCOCC4)cc3)CC2)cc1 was read as hcDAF-12 act 0, ssDAF-12 act -1, DAX1 inh-1 -1, Wee1 stabilizer 4, hgDAF-12 ag 1 and DAX1 inh-2 0.
For O=C1NCCN1C(=O)c1cccc(Cl)c1 the results were hcDAF-12 act 0, ssDAF-12 act -1, DAX1 inh-1 0, Wee1 stabilizer 12*, hgDAF-12 ag -2 and DAX1 inh-2 1.
Screening Cc1cccc(CN2[C@H](COCc3ccccc3)C=CS2(=O)=O)c1 returned hcDAF-12 act -1, ssDAF-12 act -1, DAX1 inh-1 0 and hgDAF-12 ag -1.
`NC(=O)N(CCC(=O)O)c1ccccc1` gave hcDAF-12 act -2, ssDAF-12 act -2, DAX1 inh-1 0, Wee1 stabilizer 10*, hgDAF-12 ag 2 and DAX1 inh-2 1.
For Cc1noc(C)c1COc1ccc(C(=O)OCC(=O)Nc2ccc(S(N)(=O)=O)cc2)cc1 the results were hcDAF-12 act 0, ssDAF-12 act -1, DAX1 inh-1 1, hgDAF-12 ag 0 and DAX1 inh-2 0.
`O=C(CCC(=O)NNc1nc2ccccc2c2nc(-c3ccccc3)nn12)NCCCN1CCOCC1` gave hcDAF-12 act 5.6*, ssDAF-12 act 0, DAX1 inh-1 0, Wee1 stabilizer -1, hgDAF-12 ag 5 and DAX1 inh-2 0.
C=CCSc1nc(C)c(CC(=O)OCCCC)c(=O)[nH]1 was read as hcDAF-12 act -1, ssDAF-12 act -1, DAX1 inh-1 1, Wee1 stabilizer -2, hgDAF-12 ag 0 and DAX1 inh-2 0.
`O=C(CN(c1ccc(Br)cc1)S(=O)(=O)c1ccc(Cl)c([N+](=O)[O-])c1)NCC1CCCO1` (centres undefined) gave hcDAF-12 act -1, ssDAF-12 act -1, DAX1 inh-1 -1, hgDAF-12 ag 0 and DAX1 inh-2 1.
Screening Cc1ccc(S(=O)(=O)N2CC3C(=O)C[C@@H](c4ccccc4)N(S(=O)(=O)c4ccc(CCCOCCOCCNC(=O)OC(C)(C)C)cc4)C3CC2c2ccccc2)cc1 (some centres undefined) returned hcDAF-12 act -1, ssDAF-12 act -1, DAX1 inh-1 -1 and hgDAF-12 ag -1.
For COc1ccc(Cl)cc1NC(=O)CSc1nc2[nH]ncc2c(=O)[nH]1 the results were hcDAF-12 act 0, ssDAF-12 act -1, DAX1 inh-1 0, hgDAF-12 ag -1 and DAX1 inh-2 1.
CC(C)NC(=O)/C(C#N)=C/c1ccc(N(C)C)o1 was read as hcDAF-12 act -1, ssDAF-12 act -2, DAX1 inh-1 0, Wee1 stabilizer 0, hgDAF-12 ag 3 and DAX1 inh-2 5.0*.
`O=C(Nc1cc(S(=O)(=O)N2CCOCC2)ccc1Cl)c1ccncc1` gave hcDAF-12 act 1, ssDAF-12 act -1, DAX1 inh-1 0, hgDAF-12 ag -4 and DAX1 inh-2 -1.
O=C(NCc1ccco1)c1ccc2sc([C@@H]3O[C@H](CO)[C@@H](O)[C@H]3O)nc2c1 was read as hcDAF-12 act -1, ssDAF-12 act -1, DAX1 inh-1 0 and hgDAF-12 ag 0.
For O=C(Nc1ccc(-c2cn3ccsc3n2)cc1)C1CC1 the results were hcDAF-12 act 2, ssDAF-12 act 0, DAX1 inh-1 3, Wee1 stabilizer 1, hgDAF-12 ag 10 and DAX1 inh-2 0.
COc1cc(Nc2cc(C)nc3ncnn23)cc(OC)c1OC was read as hcDAF-12 act 1, ssDAF-12 act -1, DAX1 inh-1 0, Wee1 stabilizer 0, hgDAF-12 ag 0 and DAX1 inh-2 5.5*.
CCN(CC)C(=O)CC[C@H]1CC[C@]2(CCCN(C(=O)c3ccno3)C2)O1 was read as hcDAF-12 act -1, ssDAF-12 act -1, DAX1 inh-1 3 and hgDAF-12 ag -4.
`Clc1ccc(N/N=C/c2cccnc2)cc1` gave hcDAF-12 act 6.0*, ssDAF-12 act -1, DAX1 inh-1 0, Wee1 stabilizer -2, hgDAF-12 ag 4 and DAX1 inh-2 -1.
Screening CCCCC(=O)Nc1cnc(NC(=O)c2cccs2)cc1C returned hcDAF-12 act 4, ssDAF-12 act 0, DAX1 inh-1 2, hgDAF-12 ag 12* and DAX1 inh-2 2.
`C#CCSc1nnc(-c2ccc(OC)cc2)o1` gave hcDAF-12 act 3, ssDAF-12 act 0, DAX1 inh-1 2, Wee1 stabilizer 3, hgDAF-12 ag 11* and DAX1 inh-2 4.5*.
Screening COc1ccc(C(C(=O)NC(C)(C)C)n2c(=O)c(-c3ccco3)nc3ccccc32)cc1 (centres undefined) returned hcDAF-12 act 1, ssDAF-12 act 1.5*, DAX1 inh-1 -1 and hgDAF-12 ag 2.

Screening results as filed in PubChem.
